{"source": "PubChem BioAssay (NCATS)", "note": "Inconclusive results are not listed. Values without a mark were called inactive. Activity calls are given as the source filed them. The call rests on the fitted dose curve; in most records, active means well fitted inhibition curve with a large enough effect; inconclusive means small, poorly fitted or top-dose-only effect; inactive means flat fitted curve, though single readings scatter. On the % scale 0 is the no-effect control and ±100 the full control effect; potency means the concentration at half of the fitted maximal effect.", "data": [{"tested_on": "CRL-7250", "assay": "Cytotoxic Profiling of Annotated Libraries Using Quantitative High-Throughput Screening (AID 1296008); further: nearly all actives have a fitted effect of over 60% in size", "details": "Five cell lines viability, CellTiter-Glo ATP luminescence, 48-72 h; max response: stronger effect = lower value", "how_it_was_run": "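Cells exposed to compounds for 48 or 72 hr at 37 degrees Celsius. Viability read as ATP-coupled luminescence with CellTiter-Glo after 10 min at room temperature.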", "units": {"max response": "%"}, "values": [{"smiles": "CC=CCC=CCCC(=O)[C@H]1O[C@@H]1C(N)=O", "outcome": "inactive"}, {"smiles": "Cc1ccc(C(C)(O)c2nc3ccccc3s2)c(C)c1", "note": "(configuration not stated)", "max response": 0.7}, {"smiles": "O=C(NCc1ccccc1)c1csc(Nc2ccncn2)n1", "Potency": "11.8 µM (active)"}, {"smiles": "CC[C@]1(O)C[C@@H]2CN(CCc3c([nH]c4ccccc34)[C@@](C(=O)OC)(c3cc4c(cc3OC)N(C=O)[C@@H]3C45CCN4CC=C[C@](CC)([C@H]45)[C@@H](OC(C)=O)[C@]3(O)C(=O)OC)C2)C1", "note": "(some centres not stated)", "max response": -20.2}, {"smiles": "CCCCCCCCCCCC1=C(O)C(=O)C=C(O)C1=O", "outcome": "inactive"}, {"smiles": "CC(C)(C)C(=O)Oc1ccc2c(c1)nc(NC(=O)c1cccc([N+](=O)[O-])c1)n2CCCO", "outcome": "inactive"}, {"smiles": "COC(=O)N[C@H](C(=O)N1CCC[C@@H]1c1ncc(-c2ccc(-c3ccc(-c4cnc([C@@H]5CCCN5C(=O)[C@@H](NC(=O)OC)C(C)C)[nH]4)cc3)cc2)[nH]1)C(C)C", "outcome": "inactive"}, {"smiles": "O=c1c(-c2ccc(O)cc2)coc2cc(OC3O[C@H](CO)[C@H](O)[C@H](O)[C@H]3O)cc(O)c12", "note": "(some centres not stated)", "max response": -31.9}, {"smiles": "COc1cc(N2CCC(N3CCN(C)CC3)CC2)ccc1Nc1ncc(Cl)c(Nc2ccccc2S(=O)(=O)C(C)C)n1", "Potency": "1.46 µM (active)"}, {"smiles": "CCC(=O)O[C@]1(C(=O)CO)CC[C@H]2[C@@H]3CCC4=CC(=O)CC[C@]4(C)[C@@H]3CC[C@@]21C", "Potency": "13.2 µM (active)"}, {"smiles": "Cc1cccc(Nc2nc(-c3ccncc3)cs2)c1", "max response": -0.257}, {"smiles": "Cc1ccc(/C=N/NC(=O)c2ccccc2Oc2ccccc2)o1", "max response": -0.512}]}]}
